Data taken from PubChem BioAssay (NCATS).
Inconclusive results are not listed. A number with no mark means an inactive call. The call rests on the fitted dose curve; in most records, active means well fitted inhibition curve with a large enough effect; inconclusive means small, poorly fitted or top-dose-only effect; inactive means no such curve, though single readings can be large or run the other way.

Target: Cytochrome P450 2D6 (Homo sapiens) (UniProt P10635)
Test: qHTS for inhibitors of CYP2D6 against the NCATS DSHEA and TCM libraries (AID 1919972)
Conditions: CYP2D6 enzymatic inhibition, luminescence qHTS; series mostly up to 34.1 µM; activity change, negative = inhibition: at the top concentration
Summary of the method: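 qHTS, concentration–response format with most substances from 19.5 nM. CYP2D6 + pro-luciferin substrate, 15 min with compound, then 1x NADPH regen, 30–45 min RT dark. Glo detection 30 min, luminescence. Quinidine control.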
On the % scale 0 is the no-effect control and ±100 the full control effect.

Sequence of Cytochrome P450 2D6 (Homo sapiens) (P10635 whole entry, looked up): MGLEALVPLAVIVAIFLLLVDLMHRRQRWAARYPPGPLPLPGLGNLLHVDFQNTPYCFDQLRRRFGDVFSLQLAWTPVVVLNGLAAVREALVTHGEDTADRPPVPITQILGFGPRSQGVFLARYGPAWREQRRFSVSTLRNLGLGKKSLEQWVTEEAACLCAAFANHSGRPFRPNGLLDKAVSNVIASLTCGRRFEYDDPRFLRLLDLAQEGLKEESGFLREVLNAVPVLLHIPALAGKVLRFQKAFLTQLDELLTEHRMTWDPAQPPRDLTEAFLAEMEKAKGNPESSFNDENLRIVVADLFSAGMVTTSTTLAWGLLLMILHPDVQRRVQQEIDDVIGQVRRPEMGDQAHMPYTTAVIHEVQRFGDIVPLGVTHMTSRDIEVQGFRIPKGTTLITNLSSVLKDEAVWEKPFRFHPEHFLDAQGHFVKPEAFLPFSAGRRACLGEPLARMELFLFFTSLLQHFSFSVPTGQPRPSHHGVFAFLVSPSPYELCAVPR

Row | SMILES | activity change, negative = inhibition
1 | CC(C)=CCCC(C)=CCCC(C)=CCCC=C(C)CCC=C(C)CCC=C(C)C | 2.78%
2 | CCCCCCCCCCCCCCCCCCCCCCCCCCCCCCO | -0.757% [at 4.27 µM]
3 | CC(C)c1ccc(C=O)cc1 | 0.0937% [at 58.3 µM]
4 | O=Cc1ccccc1O | -1.19% [at 58.3 µM]
5 | CC/C=C\C/C=C\C/C=C\C/C=C\CCCCC(=O)O | -5.86% [at 4.27 µM]
6 | C=C1C[C@@]23CC[C@H]4[C@@](C)(CCC[C@@]4(C)C(=O)O[C@@H]4O[C@H](CO)[C@@H](O)[C@H](O)[C@H]4O)[C@@H]2CC[C@]1(O[C@@H]1O[C@H](CO)[C@@H](O)[C@H](O[C@@H]2O[C@H](CO)[C@@H](O)[C@H](O)[C@H]2O)[C@H]1O[C@@H]1O[C@@H](C)[C@H](O)[C@@H](O)[C@H]1O)C3 | 8.22%
7 | C=C1C[C@]23CC[C@H]4[C@@](C)(CCC[C@@]4(C)C(=O)O)[C@@H]2CC[C@@]1(O[C@@H]1O[C@H](CO)[C@@H](O)[C@H](O)[C@H]1O[C@@H]1O[C@H](CO)[C@@H](O)[C@H](O)[C@H]1O)C3 | 1.05%
8 | Cc1ccc(C(C)C)cc1 | 5.88% [at 58.3 µM]
9 | Cc1ncc(COP(=O)(O)O)c(C)c1O | -22.9%
10 | OCCc1ccc(O)cc1 | -2.44% [at 58.3 µM]
11 | CN(CC(=O)O)C(=N)N | -2.19% [at 104 µM]
12 | COc1ccc(C(=O)O)cc1 | 1.01% [at 58.3 µM]
13 | CC(C)(O)[C@@H]1CC[C@](C)([C@@H]2[C@H](O)C[C@]3(C)C4C[C@@H](O[C@H]5O[C@@H](CO)[C@H](O)[C@@H](O)[C@@H]5O)C5C(C)(C)[C@H](O[C@H]6OC[C@H](O)[C@@H](O)[C@@H]6O)CC[C@]56CC46CC[C@@]23C)O1 (stereo partly drawn) | 2.24%
14 | C=CC(=C)CCC=C(C)C | 3.58%
15 | CC1=CCC(O)(C(C)C)CC1 (stereo not drawn) | 3.2% [at 58.3 µM]
16 | CCCCCC/C=C\CCCCCCCC(=O)O | 1.5%
17 | CC(C)=CCC[C@](C)(O[C@@H]1O[C@H](CO)[C@@H](O)[C@H](O)[C@H]1O)[C@H]1CC[C@]2(C)[C@@H]1[C@H](O)C[C@@H]1[C@@]3(C)CC[C@H](O)C(C)(C)[C@@H]3[C@@H](O[C@@H]3O[C@H](CO)[C@@H](O)[C@H](O)[C@H]3O[C@@H]3O[C@@H](C)[C@H](O)[C@@H](O)[C@H]3O)C[C@]12C | 3.1%
18 | C[C@@H]1O[C@@H](OC[C@H]2OC(Oc3c(-c4ccc(O)c(O)c4)oc4cc(O)cc(O)c4c3=O)[C@H](O)[C@@H](O)[C@@H]2O)[C@H](O)[C@H](O)[C@H]1O (stereo partly drawn) | 3.93%
